Source: PubChem BioAssay (Broad Institute)
NOMO-1 viab: STK33 inhibitor candidate reducing NOMO-1 cell viability. NOMO-1 AML viability, CellTiter-Glo luminescence, 72 h. inhibition, % (test concentration not listed). 37,000 compounds, 7.5% hits; in the data active means inhibition above about 80%; inconclusive means no clear call, values can overlap the other calls
Shh pathway inh: Sonic Hedgehog pathway inhibition; Shh-LIGHT2 Gli-luciferase reporter, 30 h; inhibition, % (concentration not given with the values); 22,000 compounds, 2.1% hits;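 active means mean inhibition across valid replicates above about 65%, limit read from the data; inconclusive means mean under the limit, yet half or more replicates past it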;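 further: pathway switched on by Shh-conditioned medium diluted 1 in 25 in low serum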
MITF inhib: inhibitors of MITF | TRPM1 promoter luciferase, luminescence, 24 h | inhibition, % (test concentration not listed) | 37,000 compounds, 0.28% hits | AID 2240; in the data active means inhibition above about 85%; inconclusive means no clear call, values can overlap the other calls; inactive means below about 68%;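 further: human melanocyte line stably carrying TRPM1 promoter luciferase reporter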
Each line names hits and unclear results; the compound was inactive in the other large screens. Shown are actives, neighbours in structure and some others; about 7.8% of the full set was active somewhere.

NCCCN(Cc1ccco1)C1CCCC1	NOMO-1 viab 106 (no result: Shh pathway inh)
Cc1ccc(S(=O)(=O)N(C)C[C@@H]2Oc3ccc(NC(=O)NC4CCCCC4)cc3CC(=O)N([C@H](C)CO)C[C@@H]2C)cc1	NOMO-1 viab 124
C[C@H](CO)N1C[C@H](C)[C@H](CN(C)Cc2ccc(C(=O)Nc3ccccc3N)cc2)Oc2c(cccc2N(C)C)C1=O	NOMO-1 viab 124 (no result: Shh pathway inh)
CCCN1C(=O)C(O)(CC(=O)c2ccc(OC)c([N+](=O)[O-])c2)c2cc(Br)ccc21 (configuration not stated)	NOMO-1 viab 113 (no result: Shh pathway inh)
CC(C)NC(=O)N(C)C[C@@H]1Oc2ccc(NC(=O)Nc3cccc4ccccc34)cc2C(=O)N([C@H](C)CO)C[C@@H]1C	none (no result: Shh pathway inh)
O=C(c1ccccc1)c1ccccc1C(=O)c1ccccc1	none
COc1ccccc1NC(=O)C1=C(C)Nc2nnnn2C1c1ccccn1 (configuration not stated)	none (no result: Shh pathway inh)
C[C@@H]1CN([C@H](C)CO)C(=O)c2cc(NC(=O)Cc3cn(C)c4ccccc34)ccc2O[C@@H]1CN(C)Cc1ccc(Cl)c(Cl)c1	NOMO-1 viab 111.7
C[C@@H]1CN([C@@H](C)CO)C(=O)c2cc(NS(=O)(=O)c3ccc(Cl)cc3)ccc2O[C@@H]1CN(C)Cc1ccc(C(F)(F)F)cc1	NOMO-1 viab 123.4
C[C@@H]1CN([C@@H](C)CO)C(=O)c2cc(NC(=O)NC3CCCCC3)ccc2O[C@@H]1CN(C)Cc1ccc(Oc2ccccc2)cc1	NOMO-1 viab 120
C[C@@H]1CN([C@H](C)CO)C(=O)c2cccc(NC(=O)Nc3ccc(F)cc3)c2O[C@@H]1CN(C)S(=O)(=O)c1cccs1	none
COc1ccc(S(=O)(=O)N(C)C[C@H]2Oc3c(NC(=O)Nc4ccc(F)cc4)cccc3C(=O)N([C@H](C)CO)C[C@H]2C)cc1	none
CCOC(=O)c1nn(-c2ccccc2)c(C#N)c1NC(=O)c1nn(CC)cc1Br	NOMO-1 viab 115.0, Shh pathway inh 65.8
COc1ccc(NC(=S)NCCc2ccccc2OC)c(OC)c1	none (no result: Shh pathway inh)
N#CC(c1ccc(O)cc1)N1CCN(C(C#N)c2ccc(O)cc2)CC1 (configuration not stated)	none
C[C@H]1CN([C@@H](C)CO)C(=O)Cc2cc(NC(=O)Nc3ccc(F)cc3)ccc2O[C@@H]1CN(C)C	none
C[C@@H]1CN([C@@H](C)CO)C(=O)c2cccc(NC(=O)CCCCCC(=O)Nc3ccccc3N)c2O[C@H]1CN(C)C(=O)NC1CCCCC1	none (no result: Shh pathway inh)
C[C@H](CO)N1C[C@H](C)[C@H](CN(C)S(=O)(=O)c2ccccc2)Oc2c(NC(=O)c3cnccn3)cccc2C1=O	none
N#C/C(=C\Nc1cccc(Cl)c1)S(=O)(=O)c1ccc(Cl)cc1	NOMO-1 viab 84.3, Shh pathway inh inconclusive
O=C(NCCCn1ccnc1)c1ccc(Cl)c(Cl)c1	none (no result: Shh pathway inh)
CN(C)S(=O)(=O)c1ccc(C(=O)Nc2nc3c(s2)CCc2ccccc2-3)cc1	NOMO-1 viab 113 (no result: Shh pathway inh)
C[C@H]1CN([C@@H](C)CO)C(=O)Cc2cc(NC(=O)Nc3ccccc3)ccc2O[C@@H]1CN(C)C	none
CC(C)=CCc1cc(O[C@@H]2O[C@H](CO)[C@@H](O)[C@H](O)[C@H]2O)cc(CC=C(C)C)c1C(O)C(=O)O (some centres not stated)	none
C[C@H]1CN([C@@H](C)CO)C(=O)c2cc(NC(=O)Nc3ccccc3)ccc2O[C@H]1CN(C)Cc1ccncc1	NOMO-1 viab 98
COc1ccc(CN(C)C[C@@H]2Oc3ccc(NS(C)(=O)=O)cc3CC(=O)N([C@@H](C)CO)C[C@@H]2C)cc1	none
C[C@@H]1CCCCO[C@@H](CN(C)C(=O)Nc2ccc(C(F)(F)F)cc2)[C@@H](C)CN([C@H](C)CO)C(=O)c2cc(NS(=O)(=O)c3ccc(Cl)cc3)ccc2O1	NOMO-1 viab inconclusive, Shh pathway inh 119.2
COc1ccc(NC(=O)CNC(=O)c2ccco2)cc1Cl	none (no result: Shh pathway inh)
Cc1ccc(N(CC(=O)Nc2ccc(I)cc2C)S(C)(=O)=O)cc1C	none (no result: Shh pathway inh)
C[C@@H]1CN([C@@H](C)CO)C(=O)c2cccc(NS(C)(=O)=O)c2O[C@@H]1CN(C)S(=O)(=O)c1cccs1	none
COc1ccc(CN2C(=O)C(O)(CC(=O)c3ccco3)c3ccccc32)cc1OC (configuration not stated)	NOMO-1 viab 118.2 (no result: Shh pathway inh)
Cn1c(=S)[nH]c2sc3c(c2c1=O)CCC(C(C)(C)C)C3 (configuration not stated)	NOMO-1 viab 123.2
C[C@H](CO)N1C[C@H](C)[C@H](CN(C)CC2CC2)Oc2ccc(N(C)C)cc2CC1=O	none
CCOC(=O)c1cnc2c(c(C3CC3)nn2C)c1N1CCOCC1	none (no result: Shh pathway inh)
C[C@@H]1CN([C@H](C)CO)C(=O)Cc2cc(NC(=O)Nc3ccccc3)ccc2O[C@@H]1CN(C)Cc1ccc(-c2ccccc2)cc1	NOMO-1 viab 107
C[C@H](CO)N1C[C@H](C)[C@H](CN(C)C(=O)Nc2cccc3ccccc23)Oc2ccc(NC(=O)C3CCCCC3)cc2C1=O	none (no result: Shh pathway inh)
C[C@@H]1O[C@@H](O[C@H]2CC[C@@]3(C)C(CC[C@]4(C)C3CC=C3C5CC(C)(C)CC[C@]5(C(=O)O[C@@H]5O[C@H](CO)[C@@H](O)[C@H](O)[C@H]5O)CC[C@]34C(=O)O)C2(C)C)[C@H](O)[C@H](O)[C@H]1O (some centres not stated)	none
CC1(C)CC(=O)C=C(SCC(=O)Nc2cc(C(F)(F)F)cc(C(F)(F)F)c2)S1	NOMO-1 viab 103, Shh pathway inh 92
CCc1nc(SCC(=O)Nc2ccc(C)cc2)n[nH]1	none (no result: Shh pathway inh)
Cc1noc(C)c1S(=O)(=O)Nc1ccc2c(c1)CC(=O)N([C@H](C)CO)C[C@@H](C)[C@@H](CN(C)C(=O)Nc1ccc(F)cc1)O2	none
COc1ccccc1CC(CC(=O)O)C(=O)O (configuration not stated)	none (no result: Shh pathway inh)
C[C@@H]1CN([C@@H](C)CO)C(=O)c2cc(NC(=O)CCC(F)(F)F)ccc2O[C@@H]1CN(C)CC1CCCCC1	none
